# Experimental data as given in PubChem BioAssay (NCATS).
# Inconclusive results are not listed. Where a call stands in place of a potency, no number is given. Activity calls are given as the source filed them. Unless noted, calls come from the whole dose curve; as a rule, active = well fitted curve in the direction sought with a large enough effect; inconclusive = small, poorly fitted or top-dose-only effect, or another doubt; inactive = no such curve, though single readings can be large; an effect the other way counts as inactive or inconclusive.
# Tested on: not listed separately
# Test: qHTS for differential inhibitors of proliferation of Plasmodium falciparum line D10 (AID 1877);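 note: parasites grown with compound for 72 h before DNA staining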; note: potency is the fitted concentration of half-maximal effect
# Conditions: series mostly up to 28.7 µM
row,Structure (SMILES),Potency
1,CNCCC(Oc1ccc(C(F)(F)F)cc1)c1ccccc1 (stereo unspecified),10 µM (active)
2,COC[C@H]1OC(=O)c2coc3c2[C@@]1(C)C1=C(C3=O)C2CCC(=O)[C@@]2(C)C[C@H]1OC(C)=O (stereo partly specified),inactive
3,CC[N+](CC)(CC)CC,11.2 µM (active)

# Tested on: not listed separately
# Test: qHTS for differential inhibitors of proliferation of Plasmodium falciparum line Dd2 (AID 1882); note: nearly all actives have a fitted effect of over 65% in size; note: potency is the fitted concentration of half-maximal effect
# Conditions: Potency: Plasmodium falciparum Dd2 proliferation inhibition; series mostly up to 28.7 µM
# In short: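 SYBR Green I DNA fluorescence read-out, ex 485/em 535 nm. Signals were normalized to 0.29 uM artemisinin and DMSO wells, then corrected using vehicle-only plates flanking each stack. Parasite growth ran 72 h in erythrocytes before lysis.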
row,Structure (SMILES),Potency
1,COc1ccc(Cc2nccc3cc(OC)c(OC)cc23)cc1OC,inactive
2,COC[C@H]1OC(=O)c2coc3c2[C@@]1(C)C1=C(C3=O)C2CCC(=O)[C@@]2(C)C[C@H]1OC(C)=O (stereo partly specified),11.2 µM (active)
3,CC[N+](CC)(CC)CC,inactive

# Tested on: not listed separately
# Test: qHTS for differential inhibitors of proliferation of Plasmodium falciparum line W2 (AID 1883);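 note: potency is the fitted concentration of half-maximal effect; parasites grown with compound for 72 h before lysis and staining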
# Conditions: Potency: Plasmodium falciparum W2 proliferation inhibition; series mostly up to 28.7 µM
row,Structure (SMILES),Potency
1,CC(COc1ccccc1)N(CCCl)Cc1ccccc1 (stereo unspecified),2.51 µM (active)
2,CNCCC(Oc1ccc(C(F)(F)F)cc1)c1ccccc1 (stereo unspecified),2.24 µM (active)
3,CC(C)C(=O)Nc1ccc([N+](=O)[O-])c(C(F)(F)F)c1,12.6 µM (active)
4,COC[C@H]1OC(=O)c2coc3c2[C@@]1(C)C1=C(C3=O)C2CCC(=O)[C@@]2(C)C[C@H]1OC(C)=O (stereo partly specified),11.2 µM (active)

# Tested on: not listed separately
# Test: qHTS Assay for Identification of Small Molecule Inducers of Hypoxia Response (AID 2120; active = well fitted curve in the direction sought with a large enough effect in the signal ratio, with a control signal flat, not every such curve was filed as active; the % refers to the signal ratio)
# Conditions: hypoxia response reporter cells, beta-lactamase ratio readout; series mostly up to 104 µM
# In short: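 HRE-beta-lactamase reporter in CellSensor HRE-bla ME-180 cells, 2500 cells/well in Opti-MEM with 0.5% dialyzed FBS; compounds tested as titration series, 17 h at 37 degrees C. CCF4 substrate 2.5 h at room temperature; AC50 from 460/530 nm ratio.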
row,Structure (SMILES),outcome
1,OCCOc1ccccc1,inactive
2,c1ccc2c(c1)Nc1ccccc1S2,inactive
3,C[C@]12C/C(=C/O)C(=O)C[C@@H]1CC[C@@H]1[C@@H]2CC[C@@]2(C)[C@H]1CC[C@]2(C)O,inactive
4,CCOP(=S)(OCC)Oc1cc(C)nc(C(C)C)n1,inactive
5,Oc1ccccc1-c1ccccc1,inactive

# Target: Ferritin light chain (Equus caballus) (UniProt P02791)
# Test: qHTS Validation Assay for Identification of Novel General Anesthetics (AID 2323)
# Conditions: horse apoferritin, anesthetic-site fluorescent probe displacement; series mostly up to 76.9 µM
# In short: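 Apoferritin from horse spleen (10 uM) was mixed with 1-aminoanthracene at 50% saturation in PBS, then compounds were added. After 10 min at room temperature, fluorescence was read (ex 380 nm, em 535 nm) and normalized to free-probe and complex controls.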
# Sequence of Ferritin light chain (Equus caballus) (P02791 2-175 limits assumed): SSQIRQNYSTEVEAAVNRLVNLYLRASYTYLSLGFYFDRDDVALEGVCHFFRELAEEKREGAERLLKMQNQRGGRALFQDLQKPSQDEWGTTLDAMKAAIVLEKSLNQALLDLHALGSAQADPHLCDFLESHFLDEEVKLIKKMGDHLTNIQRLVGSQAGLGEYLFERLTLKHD
row,Structure (SMILES),outcome
1,COc1ccc(Cc2nccc3cc(OC)c(OC)cc23)cc1OC,inactive
2,COC[C@H]1OC(=O)c2coc3c2[C@@]1(C)C1=C(C3=O)C2CCC(=O)[C@@]2(C)C[C@H]1OC(C)=O (stereo partly specified),inactive
3,CC[N+](CC)(CC)CC,inactive

# Target: ATP-dependent DNA helicase Q1 (Homo sapiens) (UniProt P46063)
# Test: qHTS Validation Assay for Inhibitors of RecQ-Like Dna Helicase 1 (RECQ1) (AID 2353)
# Conditions: recombinant RECQ1 helicase DNA unwinding assay; series mostly up to 25.6 µM
# In short: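 50 nM RECQ1T1 preincubated 15 min with compound in Tris pH 8.0 buffer with MgCl2, DTT, Tween-20 and 2.5 ug/ml poly(dI-dC); started with 200 nM TAMRA/BHQ-2 forked duplex and 2 mM ATP. Unwinding read as fluorescence (525/598 nm), two reads 2 h apart.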
# Sequence of ATP-dependent DNA helicase Q1 (Homo sapiens) (P46063 whole entry, looked up): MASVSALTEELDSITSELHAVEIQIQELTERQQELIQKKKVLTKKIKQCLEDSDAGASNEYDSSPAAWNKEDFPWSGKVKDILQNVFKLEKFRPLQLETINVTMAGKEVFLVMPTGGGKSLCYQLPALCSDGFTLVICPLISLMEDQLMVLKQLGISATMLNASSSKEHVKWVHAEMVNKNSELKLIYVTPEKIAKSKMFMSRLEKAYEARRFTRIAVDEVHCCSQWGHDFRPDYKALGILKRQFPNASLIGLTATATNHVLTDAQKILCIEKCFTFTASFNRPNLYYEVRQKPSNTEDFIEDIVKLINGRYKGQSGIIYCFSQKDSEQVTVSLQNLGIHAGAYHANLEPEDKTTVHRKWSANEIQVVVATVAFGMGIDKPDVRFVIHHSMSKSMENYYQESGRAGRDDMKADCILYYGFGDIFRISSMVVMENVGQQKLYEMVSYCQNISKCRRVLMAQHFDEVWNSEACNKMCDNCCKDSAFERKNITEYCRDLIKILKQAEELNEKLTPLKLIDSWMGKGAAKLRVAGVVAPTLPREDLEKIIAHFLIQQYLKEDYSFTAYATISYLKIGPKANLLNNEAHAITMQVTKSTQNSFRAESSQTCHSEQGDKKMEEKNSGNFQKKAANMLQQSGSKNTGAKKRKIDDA
row,Structure (SMILES),outcome
1,COc1ccc(Cc2nccc3cc(OC)c(OC)cc23)cc1OC,inactive
2,COC[C@H]1OC(=O)c2coc3c2[C@@]1(C)C1=C(C3=O)C2CCC(=O)[C@@]2(C)C[C@H]1OC(C)=O (stereo partly specified),inactive
3,CC[N+](CC)(CC)CC,inactive

# Target: RecQ-like DNA helicase BLM (Homo sapiens) (UniProt P54132)
# Test: qHTS Validation Assay for Inhibitors of Bloom's syndrome helicase (BLM) (AID 2364)
# Conditions: BLM helicase DNA unwinding, fluorescence, in vitro; series mostly up to 57.1 µM
# In short: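 Forked 20-bp duplex substrate (200 nM, TAMRA/BHQ-2) plus 2 mM ATP added after 15 min compound preincubation with 50 nM enzyme, pH 8.0, poly(dI-dC) 2.5 ug/ml. Strand separation followed by fluorescence (525/598 nm) over 2 h, normalized to enzyme-free and DMSO controls.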
# Sequence of RecQ-like DNA helicase BLM (Homo sapiens) (P54132 whole entry, looked up): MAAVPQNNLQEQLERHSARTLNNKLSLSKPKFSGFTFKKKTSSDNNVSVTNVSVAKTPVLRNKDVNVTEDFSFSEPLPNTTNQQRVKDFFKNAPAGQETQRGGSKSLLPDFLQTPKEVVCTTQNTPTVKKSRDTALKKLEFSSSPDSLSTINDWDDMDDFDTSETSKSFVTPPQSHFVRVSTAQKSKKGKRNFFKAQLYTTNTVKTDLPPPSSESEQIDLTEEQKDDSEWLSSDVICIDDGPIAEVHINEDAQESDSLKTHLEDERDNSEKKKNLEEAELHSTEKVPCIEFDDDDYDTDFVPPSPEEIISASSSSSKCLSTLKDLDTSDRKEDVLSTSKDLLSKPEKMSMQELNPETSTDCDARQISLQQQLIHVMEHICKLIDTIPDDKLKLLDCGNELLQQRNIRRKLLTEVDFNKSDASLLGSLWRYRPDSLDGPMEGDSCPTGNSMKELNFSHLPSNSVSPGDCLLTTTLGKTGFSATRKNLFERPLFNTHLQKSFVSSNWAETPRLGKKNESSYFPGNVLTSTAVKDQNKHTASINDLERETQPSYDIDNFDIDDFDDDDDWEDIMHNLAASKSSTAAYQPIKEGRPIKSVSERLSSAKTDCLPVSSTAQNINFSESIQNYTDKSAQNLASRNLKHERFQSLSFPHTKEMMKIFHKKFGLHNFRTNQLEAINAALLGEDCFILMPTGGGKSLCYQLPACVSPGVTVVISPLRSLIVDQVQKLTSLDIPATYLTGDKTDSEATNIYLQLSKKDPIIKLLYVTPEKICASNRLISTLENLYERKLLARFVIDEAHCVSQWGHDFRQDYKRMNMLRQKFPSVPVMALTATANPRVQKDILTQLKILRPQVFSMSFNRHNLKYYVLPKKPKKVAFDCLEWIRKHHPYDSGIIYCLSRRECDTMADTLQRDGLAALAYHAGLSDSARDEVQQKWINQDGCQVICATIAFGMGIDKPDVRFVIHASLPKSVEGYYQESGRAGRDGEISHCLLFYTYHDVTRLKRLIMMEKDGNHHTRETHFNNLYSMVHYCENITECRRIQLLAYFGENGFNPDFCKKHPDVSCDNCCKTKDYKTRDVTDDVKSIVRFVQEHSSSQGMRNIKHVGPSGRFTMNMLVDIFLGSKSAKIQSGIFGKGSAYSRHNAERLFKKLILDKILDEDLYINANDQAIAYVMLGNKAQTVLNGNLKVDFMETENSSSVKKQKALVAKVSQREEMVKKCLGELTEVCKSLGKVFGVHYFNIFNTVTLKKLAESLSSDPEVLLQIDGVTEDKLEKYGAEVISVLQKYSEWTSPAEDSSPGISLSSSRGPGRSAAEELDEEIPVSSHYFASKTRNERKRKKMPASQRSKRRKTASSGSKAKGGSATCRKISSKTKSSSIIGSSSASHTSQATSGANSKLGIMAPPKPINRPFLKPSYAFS
row,Structure (SMILES),Potency
1,CC(C)NCC(O)COc1cccc2[nH]ccc12 (stereo unspecified),inactive
2,CC12CC3CC(C)(C1)CC(N)(C3)C2,inactive
3,CNCCC(Oc1ccc(C(F)(F)F)cc1)c1ccccc1 (stereo unspecified),inactive
4,COC[C@H]1OC(=O)c2coc3c2[C@@]1(C)C1=C(C3=O)C2CCC(=O)[C@@]2(C)C[C@H]1OC(C)=O (stereo partly specified),inactive
5,CC[N+](CC)(CC)CC,inactive
